# Measurements published in publication PMC7862700, “An all-to-all approach to the identification of sequence-specific readers for epigenetic DNA modifications on cytosine”.
# What was measured:
# Assay in all cases: DAPPL (digital affinity profiling via proximity ligation, sequencing); 10 mM Tris-HCl pH 7.5, 50 mM NaCl, 1 mM DTT, 4% glycerol, room temperature, 30 min; GST-TFs on glutathione beads, 16-mer random dsDNA library, 0.1% formaldehyde crosslink after washing; high values mean tight binding
# FLI1 = target: T1, FLI1 (Homo sapiens, UniProt Q01543 1-452); conditions: protein: recombinant; tags: N-terminal GST; dsDNA, one strand shown
# T1 sequence: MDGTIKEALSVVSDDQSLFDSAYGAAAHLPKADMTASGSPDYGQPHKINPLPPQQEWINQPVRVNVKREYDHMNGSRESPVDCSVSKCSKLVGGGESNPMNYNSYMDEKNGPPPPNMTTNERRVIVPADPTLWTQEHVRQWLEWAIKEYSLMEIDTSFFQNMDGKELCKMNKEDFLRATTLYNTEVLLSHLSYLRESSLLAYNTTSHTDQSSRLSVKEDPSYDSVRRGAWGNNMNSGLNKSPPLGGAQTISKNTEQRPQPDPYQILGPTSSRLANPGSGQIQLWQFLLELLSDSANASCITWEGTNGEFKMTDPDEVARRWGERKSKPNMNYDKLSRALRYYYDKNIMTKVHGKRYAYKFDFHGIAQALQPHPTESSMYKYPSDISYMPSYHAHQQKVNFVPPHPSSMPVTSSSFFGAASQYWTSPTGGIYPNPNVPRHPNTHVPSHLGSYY
# Procedure, shortened: (§1)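 Beads coated with glutathione captured GST-fused human transcription factors that had been expressed in yeast, and the factors were then given DNA barcodes and pooled with a tag-only sample. The pools were incubated with 200 nmole of a random double-stranded 16-mer DNA library in Tris/NaCl/DTT/glycerol buffer for 30 min at room temperature, washed, crosslinked with 0.1% formaldehyde and proximity-ligated with BsaI/T4 ligase at 37 °C for 1 h. PCR amplification and Illumina NextSeq500 sequencing came last. Binding signal is each hexamer's read frequency for a factor divided by its frequency for the tag-only sample.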
# ELK1 = target: T2, ELK1 (Homo sapiens, UniProt P19419 1-428); conditions: protein: recombinant; tags: N-terminal GST; dsDNA, one strand shown
# T2 sequence: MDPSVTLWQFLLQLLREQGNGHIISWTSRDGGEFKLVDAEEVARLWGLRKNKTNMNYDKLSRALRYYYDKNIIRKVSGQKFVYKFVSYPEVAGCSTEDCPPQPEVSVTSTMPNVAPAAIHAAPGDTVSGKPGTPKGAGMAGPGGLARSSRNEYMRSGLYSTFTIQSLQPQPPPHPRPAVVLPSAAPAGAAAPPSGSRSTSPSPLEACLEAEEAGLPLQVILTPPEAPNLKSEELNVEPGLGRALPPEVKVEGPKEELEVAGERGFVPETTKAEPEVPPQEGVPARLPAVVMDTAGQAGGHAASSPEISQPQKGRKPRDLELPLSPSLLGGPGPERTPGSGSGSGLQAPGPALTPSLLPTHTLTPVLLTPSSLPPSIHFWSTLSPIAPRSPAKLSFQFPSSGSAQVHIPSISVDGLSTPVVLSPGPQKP
# Procedure, shortened: as §1
# GABPA = target: T3, GABPA (Homo sapiens, UniProt Q06546 1-454); conditions: protein: recombinant; tags: N-terminal GST; dsDNA, one strand shown
# T3 sequence: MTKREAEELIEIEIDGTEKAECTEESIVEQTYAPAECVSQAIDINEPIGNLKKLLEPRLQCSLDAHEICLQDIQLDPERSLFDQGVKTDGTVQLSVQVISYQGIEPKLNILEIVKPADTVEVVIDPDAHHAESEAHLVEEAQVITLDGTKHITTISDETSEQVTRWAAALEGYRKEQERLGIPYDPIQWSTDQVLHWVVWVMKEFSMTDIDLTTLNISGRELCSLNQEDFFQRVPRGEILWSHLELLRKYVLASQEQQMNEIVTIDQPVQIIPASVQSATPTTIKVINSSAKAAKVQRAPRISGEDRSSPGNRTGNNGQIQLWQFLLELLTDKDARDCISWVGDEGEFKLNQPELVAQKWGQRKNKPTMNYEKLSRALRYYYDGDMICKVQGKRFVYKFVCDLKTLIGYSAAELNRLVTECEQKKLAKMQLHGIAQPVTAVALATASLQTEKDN
# Procedure, shortened: as §1
# ERG = target: T4, ERG (Homo sapiens, UniProt P11308 1-479); conditions: protein: recombinant; tags: N-terminal GST; dsDNA, one strand shown
# T4 sequence: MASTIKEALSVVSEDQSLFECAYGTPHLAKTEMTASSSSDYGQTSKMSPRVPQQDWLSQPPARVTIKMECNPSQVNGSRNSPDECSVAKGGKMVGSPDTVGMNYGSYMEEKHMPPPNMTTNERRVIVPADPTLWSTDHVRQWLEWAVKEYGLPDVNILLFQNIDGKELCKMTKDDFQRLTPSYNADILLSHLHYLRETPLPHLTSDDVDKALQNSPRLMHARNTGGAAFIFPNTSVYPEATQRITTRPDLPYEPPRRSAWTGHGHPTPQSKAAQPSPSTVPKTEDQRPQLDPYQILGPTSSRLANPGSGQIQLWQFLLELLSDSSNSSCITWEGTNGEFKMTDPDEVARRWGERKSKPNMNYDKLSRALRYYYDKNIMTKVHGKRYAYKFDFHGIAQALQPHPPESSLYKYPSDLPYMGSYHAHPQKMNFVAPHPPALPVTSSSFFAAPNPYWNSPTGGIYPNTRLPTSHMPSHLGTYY
# Procedure, shortened: as §1
# ELF1 = ELF1 (Homo sapiens, UniProt P32519 1-619); conditions: protein: recombinant; tags: N-terminal GST; dsDNA, one strand shown
# Procedure, shortened: as §1
# EHF = target: T5, EHF (Homo sapiens, UniProt Q9NZC4 1-300); conditions: protein: recombinant; tags: N-terminal GST; dsDNA, one strand shown
# T5 sequence: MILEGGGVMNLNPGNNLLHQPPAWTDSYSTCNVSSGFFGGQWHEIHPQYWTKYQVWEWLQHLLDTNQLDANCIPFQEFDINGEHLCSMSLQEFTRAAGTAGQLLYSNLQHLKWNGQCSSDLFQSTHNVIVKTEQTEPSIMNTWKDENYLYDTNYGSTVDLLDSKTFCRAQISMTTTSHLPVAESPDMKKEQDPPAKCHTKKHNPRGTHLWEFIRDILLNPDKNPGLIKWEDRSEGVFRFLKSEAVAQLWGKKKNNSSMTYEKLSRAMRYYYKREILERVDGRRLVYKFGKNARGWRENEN
# Procedure, shortened: as §1
# SPI1 = SPI1 (Homo sapiens, UniProt P17947 1-270); conditions: protein: recombinant; tags: N-terminal GST; dsDNA, one strand shown
# Procedure, shortened: as §1
# SPIB = SPIB (Homo sapiens, UniProt Q01892 1-262); conditions: protein: recombinant; tags: N-terminal GST; dsDNA, one strand shown
# Procedure, shortened: as §1
# ELK3 = target: T6, ELK3 (Homo sapiens, UniProt P41970 1-407); conditions: protein: recombinant; tags: N-terminal GST; dsDNA, one strand shown
# T6 sequence: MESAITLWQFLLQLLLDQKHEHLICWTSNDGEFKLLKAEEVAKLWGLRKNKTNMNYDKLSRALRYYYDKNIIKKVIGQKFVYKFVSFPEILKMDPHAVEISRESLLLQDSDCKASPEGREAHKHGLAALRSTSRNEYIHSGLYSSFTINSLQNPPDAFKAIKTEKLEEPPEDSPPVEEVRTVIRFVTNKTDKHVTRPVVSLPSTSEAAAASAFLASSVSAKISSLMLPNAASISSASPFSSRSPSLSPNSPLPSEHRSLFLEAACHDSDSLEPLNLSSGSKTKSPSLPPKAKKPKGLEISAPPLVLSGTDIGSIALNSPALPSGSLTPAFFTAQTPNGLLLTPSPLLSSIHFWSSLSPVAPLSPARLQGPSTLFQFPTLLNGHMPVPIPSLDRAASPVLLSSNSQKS
# Procedure, shortened: as §1
# FEV = target: T7, FEV (Homo sapiens, UniProt Q99581 1-238); conditions: protein: recombinant; tags: N-terminal GST; dsDNA, one strand shown
# T7 sequence: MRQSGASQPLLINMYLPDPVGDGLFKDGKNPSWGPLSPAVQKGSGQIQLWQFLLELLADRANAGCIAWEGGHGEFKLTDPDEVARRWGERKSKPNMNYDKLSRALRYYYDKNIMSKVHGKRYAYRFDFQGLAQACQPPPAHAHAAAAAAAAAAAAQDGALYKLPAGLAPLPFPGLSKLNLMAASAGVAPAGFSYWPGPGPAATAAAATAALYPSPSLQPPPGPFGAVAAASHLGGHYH
# Procedure, shortened: as §1
# ETV5 = ETV5 (Homo sapiens, UniProt P41161 1-510); conditions: protein: recombinant; tags: N-terminal GST; dsDNA, one strand shown
# Procedure, shortened: as §1
# HSF1 = HSF1 (Homo sapiens, UniProt Q00613 1-529); conditions: protein: recombinant; tags: N-terminal GST; chain copies: 3; dsDNA, one strand shown
# Procedure, shortened: as §1
# SPIC = target: T8, SPIC (Homo sapiens, UniProt Q8N5J4 1-248); conditions: protein: recombinant; tags: N-terminal GST; dsDNA, one strand shown
# T8 sequence: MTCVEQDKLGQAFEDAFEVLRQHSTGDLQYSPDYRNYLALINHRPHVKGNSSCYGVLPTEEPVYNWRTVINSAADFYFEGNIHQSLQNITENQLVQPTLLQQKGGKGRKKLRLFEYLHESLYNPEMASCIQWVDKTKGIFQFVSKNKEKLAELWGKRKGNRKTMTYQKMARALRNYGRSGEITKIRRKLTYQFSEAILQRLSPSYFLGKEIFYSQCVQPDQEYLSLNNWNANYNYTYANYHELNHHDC
# Procedure, shortened: as §1
# ELF4 = ELF4 (Homo sapiens, UniProt Q99607 1-663); conditions: protein: recombinant; tags: N-terminal GST; dsDNA, one strand shown
# Procedure, shortened: as §1
# ELK4 = target: T9, ELK4 (Homo sapiens, UniProt P28324-2 1-405); conditions: protein: recombinant; tags: N-terminal GST; dsDNA, one strand shown
# T9 sequence: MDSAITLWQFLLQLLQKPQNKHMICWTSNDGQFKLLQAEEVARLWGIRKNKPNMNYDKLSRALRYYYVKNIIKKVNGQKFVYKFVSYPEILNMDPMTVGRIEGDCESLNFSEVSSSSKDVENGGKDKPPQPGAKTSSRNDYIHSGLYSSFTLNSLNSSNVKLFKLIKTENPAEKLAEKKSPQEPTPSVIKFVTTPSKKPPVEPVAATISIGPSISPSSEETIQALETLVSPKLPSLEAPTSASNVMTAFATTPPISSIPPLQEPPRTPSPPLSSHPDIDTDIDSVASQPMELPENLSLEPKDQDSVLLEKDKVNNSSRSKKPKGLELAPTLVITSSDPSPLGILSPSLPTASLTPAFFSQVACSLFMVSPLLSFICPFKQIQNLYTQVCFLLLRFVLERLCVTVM
# Procedure, shortened: as §1
# ETV2 = target: T10, ETV2 (Homo sapiens, UniProt O00321 1-342); conditions: protein: recombinant; tags: N-terminal GST; dsDNA, one strand shown
# T10 sequence: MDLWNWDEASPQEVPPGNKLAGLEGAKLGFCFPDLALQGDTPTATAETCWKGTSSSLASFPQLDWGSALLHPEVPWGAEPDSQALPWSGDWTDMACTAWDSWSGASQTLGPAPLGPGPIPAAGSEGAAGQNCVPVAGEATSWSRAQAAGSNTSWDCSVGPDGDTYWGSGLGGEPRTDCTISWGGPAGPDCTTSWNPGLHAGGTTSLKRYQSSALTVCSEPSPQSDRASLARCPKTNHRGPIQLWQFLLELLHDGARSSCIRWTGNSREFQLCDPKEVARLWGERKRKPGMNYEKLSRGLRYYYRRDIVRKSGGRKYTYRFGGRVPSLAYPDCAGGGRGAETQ
# Procedure, shortened: as §1
# ELF3 = target: T11, ELF3 (Homo sapiens, UniProt P78545 1-371); conditions: protein: recombinant; tags: N-terminal GST; dsDNA, one strand shown
# T11 sequence: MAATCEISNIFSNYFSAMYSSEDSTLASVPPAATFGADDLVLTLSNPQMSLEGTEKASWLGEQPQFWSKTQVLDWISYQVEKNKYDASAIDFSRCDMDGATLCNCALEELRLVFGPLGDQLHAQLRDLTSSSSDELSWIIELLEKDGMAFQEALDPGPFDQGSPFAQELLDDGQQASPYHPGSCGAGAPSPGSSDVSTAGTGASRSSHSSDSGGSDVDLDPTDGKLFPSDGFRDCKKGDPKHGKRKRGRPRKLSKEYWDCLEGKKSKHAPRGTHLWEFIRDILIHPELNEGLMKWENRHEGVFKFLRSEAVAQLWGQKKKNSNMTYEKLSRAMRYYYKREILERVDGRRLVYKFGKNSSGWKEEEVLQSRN
# Procedure, shortened: as §1
# CRX = CRX (Homo sapiens, UniProt O43186 1-299); conditions: protein: recombinant; tags: N-terminal GST; dsDNA, one strand shown
# Procedure, shortened: as §1
# ETV1 = ETV1 (Homo sapiens, UniProt P50549 1-477); conditions: protein: recombinant; tags: N-terminal GST; dsDNA, one strand shown
# Procedure, shortened: as §1
# HSF1, sequence (Q00613 whole entry): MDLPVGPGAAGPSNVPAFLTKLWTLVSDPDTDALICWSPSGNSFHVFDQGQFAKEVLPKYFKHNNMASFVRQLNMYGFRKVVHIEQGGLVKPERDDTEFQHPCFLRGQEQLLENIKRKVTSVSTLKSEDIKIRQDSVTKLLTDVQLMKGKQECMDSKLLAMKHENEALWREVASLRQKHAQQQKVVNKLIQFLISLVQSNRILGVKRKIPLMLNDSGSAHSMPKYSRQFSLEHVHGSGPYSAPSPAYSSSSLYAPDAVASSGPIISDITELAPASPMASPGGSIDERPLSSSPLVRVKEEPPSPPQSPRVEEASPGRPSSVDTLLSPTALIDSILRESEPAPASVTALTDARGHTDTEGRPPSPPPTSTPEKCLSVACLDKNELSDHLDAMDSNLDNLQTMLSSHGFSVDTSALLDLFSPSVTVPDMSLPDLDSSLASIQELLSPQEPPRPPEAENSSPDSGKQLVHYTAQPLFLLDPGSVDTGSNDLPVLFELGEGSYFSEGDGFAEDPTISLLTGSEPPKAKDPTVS
# ELF1, sequence (P32519 whole entry): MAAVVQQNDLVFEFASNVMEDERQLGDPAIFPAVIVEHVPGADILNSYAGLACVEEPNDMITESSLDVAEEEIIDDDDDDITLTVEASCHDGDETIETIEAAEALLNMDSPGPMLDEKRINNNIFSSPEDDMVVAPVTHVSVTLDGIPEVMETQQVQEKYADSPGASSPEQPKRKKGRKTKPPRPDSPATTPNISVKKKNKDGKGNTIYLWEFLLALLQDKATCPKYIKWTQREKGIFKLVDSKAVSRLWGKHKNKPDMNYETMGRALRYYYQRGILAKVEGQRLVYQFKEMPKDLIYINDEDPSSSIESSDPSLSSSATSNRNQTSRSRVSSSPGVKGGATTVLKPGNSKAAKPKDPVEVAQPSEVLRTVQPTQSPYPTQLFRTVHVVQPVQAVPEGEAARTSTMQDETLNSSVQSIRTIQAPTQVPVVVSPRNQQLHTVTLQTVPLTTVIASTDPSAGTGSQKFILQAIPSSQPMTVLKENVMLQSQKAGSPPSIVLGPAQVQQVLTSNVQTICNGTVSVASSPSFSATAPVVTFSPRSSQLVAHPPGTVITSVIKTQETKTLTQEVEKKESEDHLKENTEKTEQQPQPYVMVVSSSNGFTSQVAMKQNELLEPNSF
# ELF4, sequence (Q99607 whole entry): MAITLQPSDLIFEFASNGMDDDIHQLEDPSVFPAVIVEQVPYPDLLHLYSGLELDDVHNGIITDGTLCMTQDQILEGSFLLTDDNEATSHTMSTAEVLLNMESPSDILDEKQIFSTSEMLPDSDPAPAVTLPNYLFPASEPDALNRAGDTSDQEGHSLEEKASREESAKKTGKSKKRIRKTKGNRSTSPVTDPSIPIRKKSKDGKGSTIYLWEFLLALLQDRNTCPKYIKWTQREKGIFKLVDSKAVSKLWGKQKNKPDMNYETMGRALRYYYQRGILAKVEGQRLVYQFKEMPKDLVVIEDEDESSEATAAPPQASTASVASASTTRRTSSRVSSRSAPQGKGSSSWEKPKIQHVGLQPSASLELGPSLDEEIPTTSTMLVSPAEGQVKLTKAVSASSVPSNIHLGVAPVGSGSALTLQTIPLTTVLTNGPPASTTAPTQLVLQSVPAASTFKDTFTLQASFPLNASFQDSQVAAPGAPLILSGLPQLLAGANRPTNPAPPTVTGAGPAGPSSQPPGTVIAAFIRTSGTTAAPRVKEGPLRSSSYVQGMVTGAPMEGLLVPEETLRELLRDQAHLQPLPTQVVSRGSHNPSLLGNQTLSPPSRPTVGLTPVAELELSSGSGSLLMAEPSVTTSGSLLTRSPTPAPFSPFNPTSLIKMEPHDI
# SPIB, sequence (Q01892 whole entry): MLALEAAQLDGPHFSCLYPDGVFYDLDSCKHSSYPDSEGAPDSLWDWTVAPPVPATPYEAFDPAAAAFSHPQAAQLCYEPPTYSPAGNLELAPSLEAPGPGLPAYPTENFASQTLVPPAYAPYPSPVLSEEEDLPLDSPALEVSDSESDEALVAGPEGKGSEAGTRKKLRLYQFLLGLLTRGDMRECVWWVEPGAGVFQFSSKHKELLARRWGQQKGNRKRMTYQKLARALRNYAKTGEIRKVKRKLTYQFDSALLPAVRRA
# CRX, sequence (O43186 whole entry): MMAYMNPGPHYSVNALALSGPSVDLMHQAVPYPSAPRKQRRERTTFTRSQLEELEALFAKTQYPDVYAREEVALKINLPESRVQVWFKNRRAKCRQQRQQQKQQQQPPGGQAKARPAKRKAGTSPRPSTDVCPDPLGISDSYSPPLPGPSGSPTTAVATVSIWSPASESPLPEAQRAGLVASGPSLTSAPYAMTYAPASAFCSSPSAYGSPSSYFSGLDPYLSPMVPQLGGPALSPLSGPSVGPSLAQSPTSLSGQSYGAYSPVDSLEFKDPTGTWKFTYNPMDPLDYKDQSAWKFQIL
# ETV5, sequence (P41161 whole entry): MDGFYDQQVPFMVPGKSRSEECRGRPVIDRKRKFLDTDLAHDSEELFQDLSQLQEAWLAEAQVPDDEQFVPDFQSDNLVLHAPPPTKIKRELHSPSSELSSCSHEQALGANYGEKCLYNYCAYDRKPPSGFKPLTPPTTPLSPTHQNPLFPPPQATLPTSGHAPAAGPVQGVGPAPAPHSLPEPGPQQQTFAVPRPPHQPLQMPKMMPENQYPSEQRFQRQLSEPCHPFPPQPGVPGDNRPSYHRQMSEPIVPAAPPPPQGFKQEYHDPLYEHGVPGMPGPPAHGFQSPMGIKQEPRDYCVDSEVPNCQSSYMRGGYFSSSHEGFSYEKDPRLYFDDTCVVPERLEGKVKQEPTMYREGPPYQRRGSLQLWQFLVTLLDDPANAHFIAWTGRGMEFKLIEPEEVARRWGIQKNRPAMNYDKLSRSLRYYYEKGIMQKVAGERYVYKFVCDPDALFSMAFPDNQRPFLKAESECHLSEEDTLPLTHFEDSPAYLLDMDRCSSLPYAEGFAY
# ETV1, sequence (P50549 whole entry): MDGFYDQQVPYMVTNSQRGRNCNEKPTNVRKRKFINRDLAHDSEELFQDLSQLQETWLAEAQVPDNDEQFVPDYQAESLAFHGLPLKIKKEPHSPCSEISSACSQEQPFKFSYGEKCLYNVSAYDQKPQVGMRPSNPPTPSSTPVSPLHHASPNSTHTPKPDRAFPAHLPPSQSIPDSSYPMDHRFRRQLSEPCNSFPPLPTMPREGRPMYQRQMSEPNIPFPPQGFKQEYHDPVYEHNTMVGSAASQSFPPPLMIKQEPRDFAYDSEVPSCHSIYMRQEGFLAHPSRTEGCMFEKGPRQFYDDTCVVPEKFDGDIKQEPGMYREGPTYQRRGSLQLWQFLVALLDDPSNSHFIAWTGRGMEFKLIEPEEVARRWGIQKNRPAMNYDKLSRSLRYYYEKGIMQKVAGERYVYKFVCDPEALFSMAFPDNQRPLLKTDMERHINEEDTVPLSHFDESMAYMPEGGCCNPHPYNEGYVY
sequence,measurement,setting,value
TTCCTG,binding signal,FLI1,"2.3 fold enrichment (6-mer frequency, TF over GST control)"
same,binding signal,ELK1,"2.3 fold enrichment (6-mer frequency, TF over GST control)"
same,binding signal,GABPA,"2.17 fold enrichment (6-mer frequency, TF over GST control)"
same,binding signal,ERG,"2.59 fold enrichment (6-mer frequency, TF over GST control)"
same,binding signal,ELF1,"2.22 fold enrichment (6-mer frequency, TF over GST control)"
same,binding signal,EHF,"2.23 fold enrichment (6-mer frequency, TF over GST control)"
same,binding signal,SPI1,"2.64 fold enrichment (6-mer frequency, TF over GST control)"
same,binding signal,SPIB,"2.36 fold enrichment (6-mer frequency, TF over GST control)"
same,binding signal,ELK3,"2.28 fold enrichment (6-mer frequency, TF over GST control)"
same,binding signal,FEV,"2.13 fold enrichment (6-mer frequency, TF over GST control)"
same,binding signal,ETV5,"2.57 fold enrichment (6-mer frequency, TF over GST control)"
same,binding signal,HSF1,"1.63 fold enrichment (6-mer frequency, TF over GST control)"
same,binding signal,SPIC,"2.31 fold enrichment (6-mer frequency, TF over GST control)"
same,binding signal,ELF4,"2.05 fold enrichment (6-mer frequency, TF over GST control)"
same,binding signal,ELK4,"1.78 fold enrichment (6-mer frequency, TF over GST control)"
same,binding signal,ETV2,"2.46 fold enrichment (6-mer frequency, TF over GST control)"
same,binding signal,ELF3,"2.23 fold enrichment (6-mer frequency, TF over GST control)"
same,binding signal,CRX,"1.12 fold enrichment (6-mer frequency, TF over GST control)"
same,binding signal,ETV1,"2.22 fold enrichment (6-mer frequency, TF over GST control)"
